NTR1 agonist = NTR1 (human) agonism; activation, % at 20 µM; NTR1-U2OS beta-arrestin-GFP spot imaging, agonist mode; AID 493036; P30989; 330,000 compounds, 0.17% hits;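 active = activation at or above 40% of the spot to cytoplasm intensity ratio, with at least 20 cells analyzed; inconclusive = wells under 20 cells, flagged as cytotoxic or low count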;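 note: 0% = DMSO without peptide and 100% = 100 nM NTR1 peptide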
Target sequence (P30989 whole entry, looked up): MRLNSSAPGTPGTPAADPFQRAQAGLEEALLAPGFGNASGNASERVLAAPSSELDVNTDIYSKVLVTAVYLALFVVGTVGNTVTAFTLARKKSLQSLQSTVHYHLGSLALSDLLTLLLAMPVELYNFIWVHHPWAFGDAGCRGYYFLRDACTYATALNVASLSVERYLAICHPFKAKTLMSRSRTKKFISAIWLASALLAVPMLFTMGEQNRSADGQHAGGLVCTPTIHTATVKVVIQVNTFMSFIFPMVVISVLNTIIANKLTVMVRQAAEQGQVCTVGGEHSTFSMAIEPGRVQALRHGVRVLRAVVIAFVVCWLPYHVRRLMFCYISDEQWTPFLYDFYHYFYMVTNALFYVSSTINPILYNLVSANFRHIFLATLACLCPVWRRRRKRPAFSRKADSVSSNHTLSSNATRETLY
NR3A LBD binder = modulators (binders) of human NR3A ligand-binding domain. NR3A LBD differential scanning fluorimetry, Tm shift; 0% = protein alone, 100% = glycine-bound protein. 340,000 compounds, 2.5% hits. Tm shift relative to glycine control, % at 25 µM;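 active = melting temperature shift of at least 10% of the positive control shift, at one fixed dose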
AHR act = activators of human aryl hydrocarbon receptor. AID 2796. activation, % at 5 µM. AHR-responsive luciferase reporter cells, luminescence. 320,000 compounds, 2.5% hits. P35869; in the data active = activation above about 47%;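 note: 0% = vehicle wells and 100% = reference agonist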
AI-2 QS modul = Vibrio harveyi AI-2 quorum sensing modulation; Vibrio harveyi JMH597 AI-2 luminescence/OD600 ratio, 9 h; active compounds read low; strain lacks LuxN and CqsS sensors; 0 = neutral-control median; activity change, % at 7.5 µM; 300,000 compounds, 0.4% hits; AID 2094; in the data active = activity change below about -75%, passing the limit was not always enough; inconclusive = no clear call, values can overlap the other calls;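 note: luminescence divided by OD600 gain over 9 h not by final OD600 alone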
SUMO Mot1 rescue = SUMOylation pathway inhibition by Mot1-301 growth rescue | S. cerevisiae Mot1-301 growth rescue, ATP luminescence, 38.5C; percent above DMSO median, 100 means doubled | growth rescue, % at 18.8 µM | 320,000 compounds, 1% hits | AID 2716;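 active = every valid replicate shows activation above 250% relative to neutral control wells; inactive = the rest, any valid replicate at or below 250%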;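 note: OY570 slx delta 5 strain wells were the positive control but not used for scaling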
H9c2 protect = protects H9c2 cardiomyocytes from peroxide injury. H2O2 injury protection, ATPLite, 2 h. protection from H2O2 cell death, % at 20 µM. 360,000 compounds, 0.63% hits;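 active = compounds giving at least 50% protection of heart cells from peroxide-induced death in the single-dose screen, raw or plate-pattern-corrected value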;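 note: 0% = DMSO wells with peroxide and 100% = DMSO wells without peroxide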
JMH597 growth rt = retest: blocks Vibrio harveyi JMH597 growth | shares compounds with AI-2 QS modul | OD600 absorbance, 9 h; lacks LuxN and CqsS sensors | growth inhibition, % at 7.5 µM | 750 compounds, 1% hits | AID 2726;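 active = every replicate shows growth inhibition above 50%; inconclusive = at least half, but not all, replicates pass that cutoff; inactive = fewer than half of replicates pass it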
BB721 const-QS lum = retest counter-screen: luminescence loss in constitutive-on quorum sensing strain BB721; 750 compounds, 95% hits; Vibrio harveyi BB721 luminescence, 9 h; inhibition, % at 7.5 µM; shares compounds with AI-2 QS modul; AID 2727;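 active = inhibition above about 80% in every replicate, not just on average, limit read from the data; inconclusive = at least half of replicates past the limit, but not all; inactive = fewer than half of replicates past the limit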
BB721 growth = retest: inhibitors of Vibrio harveyi BB721 growth; 750 compounds, 3% hits; AID 2728; growth inhibition, % at 7.5 µM; OD600 absorbance, 9 h; shares compounds with AI-2 QS modul;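 active = every replicate shows growth inhibition above 50%; inconclusive = at least half but not all replicates above 50% inhibition; inactive = under half of replicates above 50% inhibition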
AI-2 QS JMH597 = Vibrio harveyi AI-2 signaling luminescence modulation – JMH597 strain, confirmation. 750 compounds, 97% hits. shares compounds with AI-2 QS modul. inhibition, % at 7.5 µM. AID 2736. Vibrio harveyi JMH597 AI-2 quorum sensing luminescence, 9 h; luxN and CqsS knockout, AI-2 only;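 active = every replicate shows more than 75% inhibition of signal versus neutral control wells; inconclusive = half to three quarters of replicates exceed 75% inhibition; inactive = fewer than half of replicates exceed 75% inhibition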
Numbers without * were called inactive; u = inconclusive; x = no result given. Only some compounds are listed: those with a hit (about 6.2% of all), similar ones and a draw of the others.

SMILES	NTR1 agonist	NR3A LBD binder	AHR act	AI-2 QS modul	SUMO Mot1 rescue	H9c2 protect	JMH597 growth rt	BB721 const-QS lum	BB721 growth	AI-2 QS JMH597
Cc1nn(CC(=O)Nc2cccnc2)c(=O)c2ccccc12	1	0	6	-95*	3	17	-1	98*	-9	99*
O=c1ccc2cccc([N+](=O)[O-])c2[nH]1	x	x	x	x	x	-1	x	x	x	x
CCOC(=O)c1ccc(NC(=O)C2CCCN(S(=O)(=O)c3cnc[nH]3)C2)cc1 (centres undefined)	1	-1	1	6	1	-2	x	x	x	x
O=C(Cn1nnc2ccccc2c1=O)Nc1ccc2c(c1)CCC2	1	-3	10	-94*	-5	6	-15	99*	-29	99*
CCN(c1ccccc1)S(=O)(=O)c1ccc(C(=O)Nc2cccc(NC(C)=O)c2)cc1	2	-4	5	x	9	-1	x	x	x	x
c1ccc(-c2ccc(-c3cnc4n3CCCCC4)cc2)cc1	4	-2	-13	-86*	20	-16	-5	84*	-22	90*
COc1ccc(S(=O)(=O)Nc2ccc(Nc3ccccc3)cc2)cc1	7	9	-2	-97*	32	-9	68*	100*	46	100*
O=C(c1ccoc1)N1CCN(c2cc(-c3cccnc3)nc3cc(-c4cccc(Cl)c4)nn23)CC1	x	x	x	x	x	17	x	x	x	x
C[C@H]1CN([C@@H](C)CO)C(=O)CCCn2nncc2CO[C@H]1CN(C)C(=O)Cc1ccccc1	x	x	x	x	x	10	x	x	x	x
c1ccc(SCc2cc(-c3ccccc3)no2)cc1	1	3	-4	-92*	-16	-20	14	99*	-15	99*
CC(C)=CC(=O)OCC(=O)Nc1ccc(SC(F)F)cc1	0	-2	1	-87*	-8	-4	19	93*	-3	96*
Cn1cc(Cc2ccc(C(=O)NCc3ccccc3)cn2)c2ccccc21	x	x	x	x	x	11	x	x	x	x
CCCCCC(=O)Nc1cccc(C2=NOC3(C2)C[C@H](C(N)=O)N(C(=O)[C@H]2CCC(=O)N2)C3)c1 (some centres undefined)	-3	12*	0	21	-19	3	x	x	x	x
CCOCCC(=O)Nc1ccc2c(c1)c(=O)n(C)n2CC=C(C)C	x	x	x	x	x	-2	x	x	x	x
COc1ccc(CNC(=O)Nc2ccc(C)cc2)cc1	-2	3	12	-79*	5	-5	0	88*	-14	92*
O=C(COC(=O)Cc1n[nH]c(=O)c2ccccc12)Nc1c(Cl)cccc1C(F)(F)F	0	0	6	23	-16	25	x	x	x	x
CC(C)COc1ccc(/C(=N/O)c2ccccc2)cc1	7	1	0	-85*	-10	-16	20	94*	27	95*
CC(C)c1ccc(/C=N/NC(=O)C2CCCC2)cc1	3	1	2	u	26	-3	-1	91*	4	92*
CCOc1ccc(-c2cc(C(=O)NCC3CCCO3)c3ccccc3n2)cc1 (centres undefined)	2	2	25	-4	352*	0	x	x	x	x
COc1cccc(NC(=O)C/C(C)=N/NC(=O)c2ccccc2Cl)c1	-1	1	2	20	-9	6	x	x	x	x
O=C(CN1C(=O)c2ccccc2C1=O)Nc1cccc(Cl)c1	0	-3	2	-93*	209	-4	11	99*	3	99*
CCc1oc(C(=O)O)cc1CN(CC)CC	-1	2	0	9	-8	1	x	x	x	x
CC1=NN(C(N)=S)C(=O)C1N=Nc1ccc(Br)cc1 (centres undefined)	0	3	x	24	104	-3	x	x	x	x

Assay outcomes from PubChem.
